Rows were chosen to be rich in hits. Some 4.8% of all compounds tested hit in one or more screens of this group.
hcDAF12 agonist: activators of H. contortus DAF-12 nuclear receptor; 1.4% of 370,000 active; activation, % at 6.8 µM; HEK293 hcDAF-12 lit1-tk-luc reporter, luminescence; 0% DMSO, 100% Δ7-dafachronic acid;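 active = activation above the mean of all tested compounds plus 3 SD, cut at about 5.5% in these data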;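 note: 100% = response to 3 µM Δ7-dafachronic acid high control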
DAX1 inh-1: inhibitors of human orphan nuclear receptor DAX1 (NR0B1). HEK293 Gal4-DAX1 luciferase reporter, luminescence. inhibition, % at 6.75 µM. 0.99% of 340,000 active;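 active = inhibition above the mean over all tested compounds plus 3 SD, cut at about 4.2% in these data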;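 note: 0% = DAX1-transfected cells with DMSO and 100% = empty-vector control cells with DMSO; inhibition shows as a rise in luminescence from relieved DAX1 repression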
hgDAF12 agonist: agonists of H. glycines DAF-12 nuclear receptor; HEK293 GAL4-hgDAF12 UAS-luciferase reporter, agonist luminescence; normalized to butyrate control; activation, % at 6.8 µM; 1.8% of 370,000 active;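 active = activation above a cutoff set at the mean of all screened compounds plus 3 SD, cut at about 10% in these data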;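 note: 0% = DMSO wells and 100% = sodium butyrate wells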
ssDAF-12 act: activates DAF-12 receptor from parasite S. stercoralis; HEK293 ssDAF-12/GRIP1 lit1-tk-luc reporter, luminescence; % of 3 µM dafachronic acid response; activation, % at 6.8 µM; 1% of 370,000 active; AID 652126;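 active = activation above the mean over all tested compounds plus 3 SD, cut at about 0.9% in these data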;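 note: 0% = DMSO-only wells and 100% = 3 µM delta7-dafachronic acid wells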
DAX1 inh-2: blocks DAX1 repression of SF-1 activated StAR promoter; inhibition, % at 6.8 µM; 1.1% of 370,000 active; HEK293T StAR-luciferase reporter, SF-1/DAX-1 repression relief;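 active = inhibition above the mean over all tested compounds plus 3 SD, cut at about 3.6% in these data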;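 note: 0% = DAX-1 cells with DMSO and 100% = cells lacking DAX-1 with DMSO; higher inhibition means more luminescence from relief of DAX-1 repression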
SMARCA2 activ: SMARCA2 function activation, primary screen. MG213 cells, MMTV-luciferase reporter, dexamethasone, overnight. activation, % at 9.1 µM. 1% of 370,000 active. AID 652017; in the data active = activation above about 7.8%;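 note: 0% = vehicle wells and 100% = reference activator wells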
SMARCA2 act conf: SMARCA2 activation, confirmation screen. activation, % at 9.1 µM. shares compounds with SMARCA2 activ. 30% of 3,500 active. MG213 cells, MMTV-luciferase with dexamethasone, luminescence, overnight; MG213 cells expressing E1A, Rb sequestered; DMSO wells 0%, reference activator 100%;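 active = activation above its plate's cutoff, the mean activation of tested wells plus 3 SD, cut at about 7.9% in these data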
GAL4-VP16 Luc: GAL4-VP16 reporter activation counter-screen; shares compounds with SMARCA2 activ; HEK293 GAL4-VP16 pG5luc reporter, luciferase luminescence; scaled: DMSO wells 0%, SAHA wells 100%; activation, % at 9.1 µM; 41% of 3,500 active; AID 686939;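 active = activation above the solvent-only control well mean plus 3 SD, averaged across control plates, cut at about 5.2% in these data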
LXR ag: counter-screen for hcDAF-12 agonists: agonists of human LXR-beta; activation, % at 6.8 µM; shares compounds with hcDAF12 agonist; 3,400 tested, under 10 active; HEK293 Gal4-LXR tk-luc reporter, luminescence, 24 h; normalized: DMSO 0%, positive control 100%;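 active = mean percent activation of the reporter above a cutoff set as the average over tested compounds plus their standard deviation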
Target sequence (P55055 whole entry, looked up, the tested form may be a part): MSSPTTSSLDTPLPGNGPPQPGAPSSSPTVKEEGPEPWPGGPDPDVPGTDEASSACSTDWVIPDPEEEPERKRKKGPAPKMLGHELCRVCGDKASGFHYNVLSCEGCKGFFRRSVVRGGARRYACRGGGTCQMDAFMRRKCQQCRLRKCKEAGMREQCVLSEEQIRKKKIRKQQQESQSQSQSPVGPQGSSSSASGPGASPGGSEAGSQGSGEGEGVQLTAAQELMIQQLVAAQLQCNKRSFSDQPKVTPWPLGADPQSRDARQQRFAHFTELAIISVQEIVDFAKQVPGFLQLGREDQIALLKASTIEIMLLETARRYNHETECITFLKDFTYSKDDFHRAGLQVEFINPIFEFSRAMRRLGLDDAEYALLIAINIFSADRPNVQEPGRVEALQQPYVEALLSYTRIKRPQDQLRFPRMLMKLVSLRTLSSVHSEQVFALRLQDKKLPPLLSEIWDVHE
hcDAF12 ag: hcDAF-12 agonism, confirmation assay; 61% of 3,400 active; HEK293 hcDAF-12 lit1-tk-luc reporter, luminescence; % of Δ7-dafachronic acid response; shares compounds with hcDAF12 agonist; activation, % at 6.8 µM;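 active = mean activation across triplicate tests above the threshold derived from the earlier primary screen, cut at about 5.5% in these data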;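 note: 0% = DMSO only wells and 100% = 3 µM Δ7-dafachronic acid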
hgDAF12 conf: confirmation of H. glycines DAF-12 agonists; shares compounds with hgDAF12 agonist; HEK293 GAL4-hgDAF12 luciferase reporter, agonist mode; percent of butyrate response; activation, % at 6.8 µM; 80% of 3,300 active; AID 743050;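 active = mean activation over triplicate wells above the hit cutoff derived from the earlier primary screen, cut at about 11% in these data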;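 note: 0% = DMSO low control and 100% = 2 mM sodium butyrate high control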
LXR ag 2: activates human LXR-beta, counter-screen for DAF-12 agonists | shares compounds with hgDAF12 agonist | HEK293 Gal4-LXR luciferase reporter, 24 h | activation, % at 6.8 µM | 3,300 tested, under 10 active;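 active = mean activation of the triplicate above a set limit carried over from the primary screen, none filed active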
* marks the source's active call; other numbers are inactive results; / = not tested or not shown.

SMILES	hcDAF12 agonist	DAX1 inh-1	hgDAF12 agonist	ssDAF-12 act	DAX1 inh-2	SMARCA2 activ	SMARCA2 act conf	GAL4-VP16 Luc	hgDAF12 conf	LXR ag 2	others
Nc1ccccc1C(=O)NN=Cc1cccc([N+](=O)[O-])c1	3	/	25*	0	4.3*	9.1*	15*	3	15*	1
COc1cc(OC)cc(-n2nnnc2SCC(=O)Nc2nc3c(s2)CCCC3)c1	-1	0	0	-1	0	0	/	/	/	/
Cc1cc(Br)ccc1NC(=O)CN(C)C(=O)c1cc(S(=O)(=O)N(C)C)ccc1N1CCCC1	0	-1	-2	-1	0	1	/	/	/	/
CC(C)(C)OC(=O)N/N=C/c1ccc(Br)cc1	3	4	21*	-1	4.2*	8.2*	8.3*	10*	16*	1
O=[N+]([O-])c1ccc(-c2csc(Nc3ccccc3)[n+]2Cc2ccccc2)cc1	3	1	6	-1	-1	1	/	/	/	/
CCOc1ccccc1NC(=O)CSc1nc2ccccc2nc1N1CCOCC1	3	1	-2	0	0	-3	/	/	/	/
Cc1nn(C(C)C(=O)N2CCc3ccccc32)c(C)c1[N+](=O)[O-] (stereo not given)	-1	0	-1	0	0	-2	/	/	/	/
CN1CCCC1CCNc1ccc2c(=O)c3ccccc3oc2c1 (stereo not given)	2	3	14*	0	2	11*	14*	8.9*	15*	1
CCc1nc2ccc(C(=O)N3CCN(C(=O)c4ccco4)CC3)cn2c1N(CC)Cc1cccc(Br)c1	-2	/	-3	-2	-2	-1	/	/	/	/
Nc1ccccc1C#Cc1ccc2[nH]ccc2c1	3	7.2*	14*	0	1	10*	12*	11*	12*	0
COC(=O)[C@H](CO)N1C(=O)[C@@H]2[C@H](C1=O)C1C=C[C@H]2C1	0	0	2	-1	-1	-2	/	/	/	/
O=C(Nc1ccc(Br)cn1)c1ccc2ccccc2c1	4	2	14*	1.6*	2	9.3*	12*	14*	19*	1
Cn1nnnc1SCC(=O)Nc1nc2c(s1)CCCC2	6.4*	1	13*	0	3.7*	11*	6	9.0*	16*	1
COc1cc(/C=N/O)ccc1OCc1ccc(Cl)cc1	7.9*	/	19*	1	4.0*	17*	12*	8.7*	15*	1	LXR ag=1;hcDAF12 ag=5.7*
CC(C)(N[C@@H](Cc1ccccc1)C(=O)NCCc1c[nH]c2ccccc12)C(=O)NC1CCCCC1	-4	/	2	-1	/	/	/	/	/	/
CC1CCN(C(=S)NCCc2ccccc2)CC1	3	1	14*	0	2	8.7*	11*	6.7*	11*	1
CCCCCC(=O)N1C[C@H](n2cc(C3CC3)nn2)[C@@H](O)C[C@@H]1c1ccc(Cl)cc1	-2	0	-1	-1	1	-1	/	/	/	/

Bioassay records as filed in PubChem BioAssay.
